Assay outcomes from PubChem BioAssay.
Sa helicase inh: inhibitors of S. aureus replicative helicase, primary screen, biochemical, fluorescence unwinding readout; 0.05% of 120,000 active; inhibition, % (concentration not given with the values); purified S. aureus helicase, fluorescence unwinding assay; replicative DNA helicase (DnaC/DnaB), Staphylococcus aureus; in the data active = inhibition above about 25%, passing the limit was not always enough;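 note: 0% = mean of negative control wells and 100% = mean of positive control wells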
Sa growth inh: S. aureus growth inhibition at 42 and 30 °C, primary screen, LtaS inhibitor project, RN4220, two temperatures; OD600, 20 h, 42 °C; hits give low values; 0.53% of 170,000 active; relative growth, % (no concentration beside the values); AID 720641, 2013;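 active = relative growth at most 50% at the other temperature and 20+ points below 30 °C, or under 10% at both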
* hit, by the source's call; . = not tested or not shown; ! = not active in a repeat. The entries come from a sample that favours hits as a whole.

SMILES	Sa helicase inh	Sa growth inh
CC[C@@]1(O)C[C@H](O[C@H]2C[C@H](N(C)C)[C@H](O[C@H]3C[C@H](O)[C@H](O[C@H]4CCC(=O)[C@H](C)O4)[C@H](C)O3)[C@H](C)O2)c2c(cc3c(c2O)C(=O)c2c(O)cccc2C3=O)[C@H]1C(=O)OC	.	76
CCc1cccc(C)c1NC(=O)CC1Oc2ccc(C)cc2NC1=O (stereo not drawn)	.	94
CN(Cc1ccccc1)S(=O)(=O)c1ccc(NC(=O)c2nc(S(C)(=O)=O)ncc2Cl)cc1	9	6.2*
O=C(Nc1cc(Cl)cc(Cl)c1)C1CC1	.	79
CCN1CCN(C(=O)NC(C(=O)NC2C(=O)N3C(C(=O)O)=C(CSc4nnnn4C)CSC23)c2ccc(O)cc2)C(=O)C1=O (stereo not drawn)	.	-1.3*
Cc1ccc2oc(-c3ccccc3)cc(=NCCO)c2c1	44*	103
CC(=O)N1CCN(c2ccc(OCC3CO[C@](Cn4ccnc4)(c4ccc(Cl)cc4Cl)O3)cc2)CC1 (stereo partly drawn)	.	2.6*
CC(C)(C)NCC(O)COc1cccc2c1CCCC2=O (stereo not drawn)	.	103
N#C/C(=C(/O)COc1ccccc1)c1nc2ccccc2s1	12	81
CN(C)c1ccc(/C=C2/Oc3c(ccc(O)c3O)C2=O)cc1	-145	56
CCCNC(=O)CC1Oc2ccccc2NC1=O (stereo not drawn)	6	101
CCn1cnc2cc(NCc3cccc(OC)c3)ccc21	40	83
COc1ccc(NC(=O)CSc2ncc(S(=O)(=O)c3ccccc3)c(=O)[nH]2)c(OC)c1	4	117
CCCCOc1cccc2c1CCN(C)C2=O	6	66
COc1ccc(CCN2COc3c(cc(Cl)c4cccnc34)C2)cc1OC	14	.
O=C(NCn1cnccc1=O)c1ccccc1	4	112
CCCn1c(C(C)O)nc2ccccc21 (stereo not drawn)	26	101
C/C(=N\OC(=O)c1ccc(C(F)(F)F)cc1)c1ccc[nH]1	6	-0.3*
Cc1ccc(NC(=O)c2ccco2)nc1	5	98
COC(=O)c1cscc1OC(=O)c1ccc(C(F)(F)F)cc1	.	21*
CC(C)(C)c1ccc(OCCCn2ccnc2)cc1	-8	2.3*
CO[C@@]12[C@@H]3NC3CN1C1=C(C(=O)C(N)=C(C)C1=O)[C@@H]2COC(N)=O (stereo partly drawn)	.	0.2*
COC(=O)CSc1nnc(SCC(=O)OC)s1	8	95
CCCOC(=O)C(N)c1ccccc1 (stereo not drawn)	0	107
Cc1nn2c(-c3ccccc3)cc(-c3ccccc3)nc2c1-c1ccc(Cl)cc1	.	110
SMILES	Sa helicase inh	Sa growth inh
CC(NC(=O)Nc1cccc(C(F)(F)F)c1)c1nc2ccccc2[nH]1 (stereo not drawn)	-6	0.5*
CCOC(=O)Cc1c[nH]c2ccccc12	4	95
O=C(Nc1ccc2nc3n(c(=O)c2c1)CCCCC3)c1cccc(C(F)(F)F)c1	.	100
COc1ccc(-c2cc(=NC(CC(C)C)C(=O)O)c3cc(C)ccc3o2)cc1 (stereo not drawn)	7	92
CC1=NN(c2cccc(C(F)(F)F)c2)C(=O)C1	-5	0.4*
O=C(Nc1cccc(Cl)c1)N1CC2CCCN2c2ccccc21 (stereo not drawn)	.	95
Cc1ccccc1OCc1nnc(SCc2cc(=O)c3cc(F)ccc3[nH]2)n1C	.	98
Cc1ccc(NC(=O)c2sc(=S)n3c2[nH]c(=O)c2ccccc23)c(C)c1	.	4.6*
Cc1c(O)ccc(-c2n[nH]c(C(F)(F)F)c2Oc2ccccc2)c1O	-20	.
CCc1ccc(NC(=O)[C@H](CSCc2ccccc2)N2Cc3ccccc3C2=O)cc1	.	99
CN(C(=O)CSc1nc2ccccc2c(=O)n1Cc1ccccc1)c1ccccc1	10	111
O=c1c2c3c(sc2nnn1CCCCOc1ccc(Cl)cc1)CCCC3	.	94
COc1cc(/C=N/N(C)C)ccc1OC(=O)c1cccs1	4	102
Clc1ccc(OCCn2ccnc2)c(Br)c1	9	3.1*
CCOC(=O)c1ccc(N2C(=O)c3n[nH]c(-c4ccco4)c3C2c2cccc(OC)c2)cc1 (stereo not drawn)	.	91
Cc1c(CO)[nH]c2ccc(Cl)cc12	8	98
O=C1c2ccccc2C(=O)c2c1oc1c3c(ccc21)OCN(Cc1ccccc1)C3	4	106
CCOC(=O)c1ccc(NC(=O)Cc2coc3cc(C)cc(C)c23)cc1	.	113
CCCN=c1cc(-c2ccccc2)oc2ccc(C)cc12	65*	109
COc1ccc(NC(=O)Cn2ccn(-c3ccccc3)c(=O)c2=O)cc1	.	100
CCOC(=O)c1c(C)[nH]c(C)c1S(=O)(=O)N1CCCC(C(=O)Nc2ccc(C)cn2)C1 (stereo not drawn)	.	113
COc1cc(CNc2ccc(C(=O)O)cc2)ccc1OCc1ccc(Cl)cc1	8	100
O=C(O)C1CC(=O)N(CCC23CC4CC(CC(C4)C2)C3)C(=Nc2ccc(Cl)cc2)S1 (stereo not drawn)	18	-0.5*
CSc1nn(-c2ccccc2)cc1C(=O)Nc1ccc(Cl)cc1	.	104
O=C(NCc1cccnc1)c1cn(C2CC2)c2cc(N3CCN(C(=O)c4cccc(Cl)c4)CC3)c(F)cc2c1=O	5	4.6*
SMILES	Sa helicase inh	Sa growth inh
COc1cc(C(=O)N=C2C(C)=CC(=O)C=C2C)cc(OC)c1OC	1	-0.6*
CN1/C(=C\C(=O)CN2C(=O)NC3(CCCCC3)C2=O)C(C)(C)c2ccccc21	-2	89
O=C1c2ccccc2C(=O)c2c1oc1c3c(ccc21)OCN(C1CCS(=O)(=O)C1)C3 (stereo not drawn)	27	7.6*
O=C(O)CCc1ccc(-c2cccs2)o1	11	94
Cc1onc(-c2c(Cl)cccc2Cl)c1C(=O)N[C@@H]1C(=O)N2[C@@H]1SC(C)(C)[C@@H]2C(=O)O	.	-0.4*
O=S(=O)(c1ccc(Cl)cc1)N1CCc2ccccc21	-80	0.3*
Cc1[nH]n2c(=O)cc(-c3ccccc3)nc2c1-c1ccccc1	-13	0.0*
Cc1nc2c(C(=O)NCc3ccccc3)c[nH]n2c(=O)c1Cl	6	94
CCOCCCn1c(C)c(C)c(C#N)c1N	-45	93
CC[C@H]1OC(=O)[C@H](C)C(=O)[C@H](C)[C@@H](O[C@@H]2O[C@H](C)C[C@H](N(C)C)[C@H]2O)[C@](C)(OC)C[C@@H](C)C(=O)[C@H](C)[C@@H]2N(CCCCn3cnc(-c4cccnc4)c3)C(=O)O[C@@]21C	.	93
CCOc1cccc(OCC)c2c(C)nc(C)c1-2	7	105
COc1ccc(CC(O)CN2CCCCC2)cc1 (stereo not drawn)	5	114
O=C(Oc1cccc2cccnc12)c1ccccc1	-6	1.7*!
CC(C)(C)C1CCc2nc(NC(=O)c3ccc([N+](=O)[O-])cc3)sc2C1 (stereo not drawn)	.	95
CCc1cc(-c2[nH]ncc2-c2cnn(-c3ccccc3)c2)c(O)cc1O	17	9.5*
C=CCc1c(CCC)nc(-c2ccccn2)[nH]c1=O	.	-0.3*
NC(=O)N/N=C/c1ccc([N+](=O)[O-])o1	.	2.5*
OC[C@H]1O[C@@H](n2cnc3c(N[C@H]4CCC[C@@H]4O)ncnc32)[C@@H](O)C1O (stereo partly drawn)	.	92
Cc1ccccc1Cc1c(C)nc2c(-c3ccccc3)c(C)[nH]n2c1=O	.	0.5*
COc1cccc(CNC(=O)CCn2ccc3cc(S(=O)(=O)N4CCCC4)ccc32)c1	.	99
Cc1ccc(Cl)cc1NC(=O)c1cc(NC(=O)C2CC=CCC2C(=O)O)ccc1N1CCOCC1 (stereo not drawn)	0	97
O=S(=O)(c1ccc(F)cc1)N1CCc2ccccc21	-17	.
COc1ccccc1CNC(=O)Cn1ncc2c3ccccc3n(Cc3ccccc3C)c2c1=O	.	114
CCOc1ccc(-c2nn(CC(=O)NC3CCCCC3)c3c2cnc2ccc(C)cc23)cc1	.	113
O=C(NC(OCC1COC(C(F)(F)F)(C(F)(F)F)O1)(C(F)(F)F)C(F)(F)F)c1ccco1 (stereo not drawn)	-8	92
CCOc1ccc(NC(=O)C2CCCN(S(=O)(=O)c3ccc(Br)s3)C2)cc1 (stereo not drawn)	.	94
CCn1cc(C(=O)O)c(=O)c2cc(F)c(N3CCN(C(C)=O)CC3)cc21	-11	83
CCc1c(C)sc2c1CCN(Cc1ccc(F)cc1)C2c1ccccc1 (stereo not drawn)	.	-1.1*
